This note sets out measurements from PubChem BioAssay AID425 (Sanford-Burnham Center for Chemical Genomics, 2006).

Where “and” joins values, the source holds several entries; their conditions need not be identical. Equal entries are not always repeated. About 190 (0.17%) of roughly 110,000 compounds were called active. Rule as the data show it: active = inhibition above about 50%; inactive = the rest. What follows is part of a selection rich in actives, with near analogues and random picks from the rest. Results with a measured potency or affinity are listed apart. A structure can be active in one record and inactive in another.

For this test, the target named is Dual specificity protein phosphatase 6 (Rattus norvegicus) (UniProt Q64346). Description: inhibition of rat DUSP6 enzyme activity – biochemical, in vitro, primary screen (AID 425).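 Also: plate controls were vehicle for no effect and reference inhibitor for full effect.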 Particulars: recombinant MKP-3 phosphatase activity, fluorescence; at 20 µM; stronger effect = higher value.
Sequence of Dual specificity protein phosphatase 6 (Rattus norvegicus) (Q64346 whole entry, looked up): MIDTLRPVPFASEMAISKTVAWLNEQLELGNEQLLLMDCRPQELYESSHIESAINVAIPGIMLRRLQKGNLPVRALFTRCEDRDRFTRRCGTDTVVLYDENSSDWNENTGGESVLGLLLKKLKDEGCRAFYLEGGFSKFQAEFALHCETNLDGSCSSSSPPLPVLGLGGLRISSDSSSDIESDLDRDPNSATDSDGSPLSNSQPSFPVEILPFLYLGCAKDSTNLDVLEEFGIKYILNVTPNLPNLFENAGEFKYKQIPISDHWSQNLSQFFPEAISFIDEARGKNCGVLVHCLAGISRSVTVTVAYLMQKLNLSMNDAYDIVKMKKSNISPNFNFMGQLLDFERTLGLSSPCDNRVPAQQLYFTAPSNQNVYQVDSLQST
By inhibition is commonly meant the drop in the measured response relative to a control, in per cent. Regarding `Oc1ccc(Br)cc1C=Nc1ccc(Cl)c2cccnc12`, the inhibition was 14.2% (inactive).
To `Cc1ccc(S(=O)(=O)NCC(C)NS(=O)(=O)c2ccc(C)cc2)cc1` (stereo not drawn) belongs 69.6% (active).
With `O=c1oc2c(O)c(O)ccc2c2c1CCC2`, the inhibition was 7.2% (inactive).
For the compound `O=C(CCCN1CCC(c2ccccc2)C1)c1ccc2c(c1)OCCO2` (stereo not drawn), the inhibition is -3.4% (inactive).
As for `O=C(c1ccc(N2CCN(C(=O)c3ccccc3F)CC2)cc1)c1cccc(F)c1`, the inhibition is 4.1% (inactive).
Turning to `Cc1ccccc1N1C(=O)/C(=C\c2cccs2)SC1=S`, the inhibition is 0.2% (inactive).
`CC(Cc1ccccc1)N=C(N)/C(C#N)=C\c1[nH]c2ccccc2c1O` (stereo not drawn): the inhibition was 69.4% (active).
Consider `COc1ccc(/C=C2/SC(=O)N(CC(=O)Nc3ccc(C)c(C)c3)C2=O)cc1OC`, for which the inhibition was 3.6% (inactive).
The result for `CCOC(=O)c1sc2ncn(C(C)C(=O)OC)c(=O)c2c1C` (stereo not drawn) reads -14.1% (inactive).
Turning to `O=C(O)C1Nc2c(C(=O)N3CCOCC3)cccc2C2C=CCC12` (stereo not drawn), the inhibition is 0.2% (inactive).
The result for `CCC(=O)N1CCc2cc(Br)cc(S(=O)(=O)N3CCN(C(=O)c4ccco4)CC3)c21` reads 4.6% (inactive).
Regarding `CNc1ccc2[nH]nc3c2c1C(=O)c1ccccc1-3`, the inhibition is -22.4% (inactive).
Regarding `COc1ccc(N(CC(=O)NCC2CCCO2)S(=O)(=O)c2c(C)noc2C)cc1` (stereo not drawn), the inhibition is -8.1% (inactive).
Consider `COc1ccccc1N1C(=O)C2C3C=CC(O3)C2C1=O` (stereo not drawn), for which the inhibition is -2.7% (inactive).
Regarding `COc1ccc(NC(=O)C(=O)NCc2ccco2)cc1Cl`, the inhibition is -2.8% (inactive).
On to `CCOc1cc(-c2noc(CCC(=O)Nc3cccnc3)n2)ccc1OC`, for which the inhibition is -11.2% (inactive).
The result for `O=c1[nH]c(=S)n(-c2ccccc2F)c(O)c1C=C1C=CC=N1` reads 60.5% (active); that for `O=[N+]([O-])c1cccc(S(=O)(=O)Nc2ccccc2-c2ccccc2)c1`, -0.7% (inactive).
To `O=C(CSc1nc(O)c(Cc2ccccc2)c(=O)n1-c1ccccc1)N1CCOCC1` belongs 3% (inactive); to `Cc1cc(C)c2nc3s/c(=C\c4ccc(-c5ccc(Cl)c(C(=O)O)c5)o4)c(=O)n3c2c1`, 19.9% (inactive); to `COc1cccc(C2=NN(C(=O)COc3ccccc3)C(O)(C(F)(F)F)C2)c1` (stereo not drawn), 1.7% (inactive).
Turning to `CC(C)(C)NC(=O)C(=O)N/N=C/c1ccc(Cl)cc1`, the inhibition is -3.9% (inactive).
`CC1=C(C(=O)Nc2ccccc2)C(c2cccc(I)c2)NC(=S)N1` (stereo not drawn): the inhibition is 4.4% (inactive).
To `Nc1ccc(S(=O)(=O)O)c2cccc(O)c12` belongs 29.8% (inactive) and 64.8% (active); to `O=C(CN1C(=O)/C(=C/c2ccccc2)SC1=S)Nc1cccc(C(=O)O)c1`, -1% (inactive); to `O=C(CSc1nc2ccc(N3C(=O)c4ccccc4C3=O)cc2s1)Nc1cccc([N+](=O)[O-])c1`, 14.1% (inactive).
To `O=C(O)C1Nc2ccc([N+](=O)[O-])cc2C2C=CCC12` (stereo not drawn) belongs 63.7% (active).
Take `O=C(Nc1ccc(-c2cn3ccsc3n2)cc1)C1COc2ccccc2O1` (stereo not drawn): the inhibition is 2.3% (inactive).
The result for `Clc1cccc(Nc2nc3c(s2)CCCC3)c1` reads 0.9% (inactive).
The result for `O=C(c1ccccc1)c1ccc(N=Cc2ccc([N+](=O)[O-])s2)cc1` reads 62.2% (active); that for `c1ccc(-c2nnc(-c3ccccn3)nc2-c2ccccc2)cc1`, -0.7% (inactive).
The result for `CCOc1ccc(N2C(=O)/C(=C/c3ccc(N(CC)CC)o3)C(=O)NC2=S)cc1` reads -0.2% (inactive); that for `CCOc1ccc(Nc2ccc3noc4c3c2C(=O)c2ccccc2-4)cc1`, 3.7% (inactive).
As to `COc1cc(NC(=O)c2cc3nc(-c4ccccc4)cc(C)n3n2)c(OC)cc1Cl`, the inhibition is 10.6% (inactive).
On to `Cc1nc(SCC(=O)Nc2ccc(F)cc2)c2oc3ccccc3c2n1`, for which the inhibition is -2.1% (inactive).
As for `COc1ccccc1-c1nc(C#N)c(N2CCC(Cc3ccccc3)CC2)o1`, the inhibition was 3.6% (inactive).
The result for `Cc1cc(F)ccc1S(=O)(=O)Nc1c(C)n(C)n(-c2ccccc2)c1=O` reads 6.3% (inactive).
The result for `Cc1ccc(NC(=O)Cn2nc(C)c3ccccc3c2=O)cc1F` reads -2.5% (inactive).
To `Cc1ccc(-n2c(=O)c3cc4c(=O)n(-c5ccc(C)c(C)c5)c(=O)c4c(C(=O)c4ccccc4)c3c2=O)cc1C` belongs 0.3% (inactive).
As to `O=C1NC(=O)C(=Cc2ccc(-c3cccc(Br)c3)o2)C(=O)N1`, the inhibition is 52.6% (active).
For `O=S1(=O)N=C2CCCN2C(c2ccc(F)cc2)N1` (stereo not drawn), the inhibition is -14.7% (inactive).
Turning to `CCOc1ccc(N2C(=O)/C(=C/c3ccc(OCc4cccc(C(=O)O)c4)cc3)C(=O)NC2=S)cc1`, the inhibition is -1.9% (inactive).
The result for `Cc1nc(C)n(C)c(=O)c1-c1ccccc1` reads -0.4% (inactive); that for `Cc1ccc(-c2ccccc2)n1-c1ccc(Cl)c(C(=O)O)c1`, 4.5% (inactive); that for `COc1ccc(NC(=O)c2ccco2)cc1NC(=O)c1ccco1`, 0.7% (inactive).
To `COc1cc(/C=N/NC(=O)Cc2nnc(N)s2)ccc1OCc1ccc(Cl)cc1Cl` belongs 0.3% (inactive).
To `O=c1c2ccc(Br)c3cccc(c32)c2nc3ccc4c5c(ccc(c35)n12)CC4` belongs 0.3% (inactive); to `O=C1NC(=O)N(c2ccccc2)C(=O)/C1=C\c1cccn1-c1cccc([N+](=O)[O-])c1`, 4.5% (inactive).
In the case of `NC(=S)n1[nH]c(-c2ccccc2)c(N=Nc2ccc(C(=O)O)cc2)c1=O`, the inhibition was -0.5% (inactive).
On to `O=C(O)c1ccccc1NCN1C(=O)C2CC=C(Cl)CC2C1=O` (stereo not drawn), for which the inhibition is 5.2% (inactive).
For `COc1ccc(/C=C/C(=O)Nc2ccc(C)c([N+](=O)[O-])c2)cc1OC`, the inhibition was -0.5% (inactive).
On to `Cc1ccc(C)n1-c1cc(C(=O)O)ccc1Cl`, for which the inhibition was 101% (active).
As for `COc1ccc(CN2C(=O)C(O)(CC(=O)c3c(C)n[nH]c3C)c3ccccc32)cc1OC` (stereo not drawn), the inhibition is -1.9% (inactive).
In the case of `COC(=O)c1ccccc1NC(=O)c1ccccc1C`, the inhibition is 0.2% (inactive).
Regarding `O=C(Cc1ccccc1)Nc1cc(C(=O)O)cc(C(=O)O)c1`, the inhibition was 0.2% (inactive).
As to `CC(=O)/C(C1=C(C(C)(C)C)C(=O)C(=O)C(C(C)(C)C)=C1)=C(/C)O`, the inhibition was 6.5% (inactive).
As to `O=[N+]([O-])c1ccc(C2Nc3c(I)cccc3C3C=CCC32)cc1` (stereo not drawn), the inhibition was 4.4% (inactive).
The result for `Cc1cc(NC(=O)CSc2ccc(-c3nc4cc(C)c(C)cc4[nH]3)cn2)no1` reads 0.6% (inactive); that for `COc1cc(Br)c(/C=C2/SC(=S)NC2=O)cc1OC`, -0.6% (inactive); that for `COc1ccc(S(=O)(=O)Nc2ccc(C)c(Cl)c2)cc1OC`, 3.1% (inactive).
To `CC(=O)N(C)C1=C(Cl)C(=O)c2ccccc2C1=O` belongs 54.9% (active); to `Cc1cccc(C=Nc2ccc(O)cc2)c1`, 118% (active).
Take `Cc1onc(-c2ccccc2Cl)c1C(=O)NCc1cccs1`: the inhibition was 5.5% (inactive).
The result for `O=C1NC(=O)/C(=C/c2ccccc2[N+](=O)[O-])S1` reads 79.4% (active); that for `O=C1CN(S(=O)(=O)CCOc2ccccc2)CC(=O)N1CCOc1ccccc1`, 3.6% (inactive); that for `O=C(CCCC(=O)OCC(F)(F)C(F)F)Nc1ccc(F)cc1F`, -2.5% (inactive).
For the compound `O=C(O)c1ccc(-n2cccc2)cc1O`, the inhibition is 4.3% (inactive).
To `Cc1nc(=O)c(-c2ccccc2)c(C)n1-c1ccc(C(=O)O)c(O)c1` belongs 3.2% (inactive); to `O=C(CN1CCN(Cc2ccccc2Cl)C1=O)NC1CCCCCCC1`, -3.3% (inactive).
The result for `CCOc1ccc2nc(Nc3nc(C)c(C)c(=O)[nH]3)nc(C)c2c1` reads 1.2% (inactive); that for `CC(=O)c1ccc2c(c1)C1C=CCC1C(c1ccc(Cl)cc1)N2` (stereo not drawn), 14.4% (inactive).
On to `Cc1cc(C)nc(Sc2c(C)nn(-c3ccccc3)c2C)n1`, for which the inhibition was -0.6% (inactive).
`O=C1C=C/C(=N\S(=O)(=O)c2cccc([N+](=O)[O-])c2)c2ccccc21`: the inhibition is 78.3% (active).
As for `OCCCc1nc2ccccc2n1Cc1ccc2ccccc2c1`, the inhibition was 3.2% (inactive).
The result for `c1ccc(Cn2ncc3c(N4CCN(c5ccccn5)CC4)ncnc32)cc1` reads 6.4% (inactive); that for `Oc1ccc(C2Nc3ccc4ccccc4c3C3C=CCC32)cc1` (stereo not drawn), 2.7% (inactive).
In the case of `O=c1c2ccccc2nc(-c2ccco2)n1-c1cccc2ccccc12`, the inhibition was 2.8% (inactive).
To `CC(=O)NC1=C(N(C)C)C(=O)c2ccccc2C1=O` belongs 0.7% (inactive); to `COc1ccc(C2NC(=O)NC(C)=C2C(=O)Nc2ccccc2C)cc1OC` (stereo not drawn), -0.4% (inactive); to `Cc1ccc(C)n1-c1ccc(SCC(=O)O)cc1`, 106% (active).
As to `O=C(Nc1ccc(-c2nc3ccccc3[nH]2)cc1)c1cc2ccccc2o1`, the inhibition was 53.5% (active).
To `CCOCCOC(=O)C1=C(C)N(C)C(=O)NC1c1cc(Cl)c(O)c(OCC)c1` (stereo not drawn) belongs -5.1% (inactive); to `O=C(c1ccc(N2CCN(C(=O)c3ccccc3Br)CC2)cc1)c1cccc(F)c1`, 52.2% (active).
To `Cc1ccc(S(=O)(=O)/N=C2/C=C(Sc3nnnn3-c3ccccc3)C(=O)c3ccccc32)cc1` belongs 27.3% (inactive).
The result for `O=C(CSCc1cnn(-c2ccccc2)c1-n1cccc1)NCc1cccs1` reads -0.1% (inactive); that for `CC(=O)Nc1ccc(S(=O)(=O)Nc2cc(C)ccc2C)cc1`, 0.4% (inactive).
For the compound `O=C1C=CC2=C3Oc4c(ccc5cc(O)ccc45)C(c4ccccc4C(=O)O)C3C=CC2=C1` (stereo not drawn), the inhibition is 82.7% (active).
The result for `Cc1cc(C)n(C(=O)Nc2ccccc2)n1` reads 4.3% (inactive); that for `O=C(O)C1Nc2c(cccc2[N+](=O)[O-])C2C=CCC12` (stereo not drawn), 79% (active).
The result for `O=C1/C(=C/c2ccco2)N2CCC1CC2` reads -0.8% (inactive); that for `CCOC(=O)C(C(=O)OCC)c1cc(Br)c2noc3c2c1C(=O)c1ccccc1-3`, 23.6% (inactive); that for `O=C(Cn1c(O)c(N=NC(=O)c2ccc([N+](=O)[O-])cc2)c2ccccc21)Nc1ccccc1`, 0.9% (inactive).
As for `COc1ccccc1/C=C1\SC(=S)N(Cc2ccco2)C1=O`, the inhibition was 0.9% (inactive).
